The results in this text go back to PubChem BioAssay (NCATS).

A short description of test [1]: BET inhibitor-based combinations targeting novel dependencies in MECOM-rearranged (r) AML: SET-2 cell line (AID 2202231). Also: nearly all actives have a fitted effect of over 35% in size.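 As to viability: plate controls were DMSO treated cells for no effect and wells without cells for full effect.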 The settings on record: SET-2 AML cells viability, CellTiter-Glo luminescence, 48 h; viability: hits give low values, concentration not given here. The method, boiled down: (§1)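 A 48 hr incubation preceded viability reading by CellTiter-Glo, with 15 min room-temperature development. Dose series had 11 points; normalization used DMSO and empty wells; AUC was computed and mean-centered per line as Z-AUC.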

Test [2] is described as follows: BET inhibitor-based combinations targeting novel dependencies in MECOM-rearranged (r) AML: OCI-AML3 cell line (AID 2202232). Also: nearly all actives have a fitted effect of over 35% in size.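 As to viability (% of control): series mostly up to about 46 µM; plate controls were DMSO vehicle wells for no effect and wells without cells for full effect.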 The following applies: Potency: OCI-AML3 viability. The method, boiled down:
as §1

Test [3] in a line: BET inhibitor-based combinations targeting novel dependencies in MECOM-rearranged (r) AML: MV-4-11 cell line (AID 2202233). Also: nearly all actives have a fitted effect of over 45% in size.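 As to viability, % of control: plate controls were DMSO for no effect and blank wells for full effect.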 The method, boiled down: (§2)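 Each compound is tested in an 11-point concentration series against 500 seeded cells/well for 48 hr. The luminescent viability signal is normalized to DMSO and blank wells, then reduced to AUC and a cell-line-centred Z-AUC.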
Test [4] is described as follows: BET inhibitor-based combinations targeting novel dependencies in MECOM-rearranged (r) AML: HNT-34 cell line (AID 2202234). Also: nearly all actives have a fitted effect of over 35% in size.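 As to viability (% of control): plate controls were vehicle wells for no effect and cell-free wells for full effect.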 In outline: as §2
The nature of test [5]: BET inhibitor-based combinations targeting novel dependencies in MECOM-rearranged (r) AML: AML-191 cell line (AID 2202236; also: nearly all actives have a fitted effect of over 35% in size;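 as to viability (% of control): plate controls were vehicle wells for no effect and wells without cells for full effect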). In outline:
as §1

Test [6] is described as follows: BET inhibitor-based combinations targeting novel dependencies in MECOM-rearranged (r) AML: AML-194 cell line (AID 2202237; also: nearly all actives have a fitted effect of over 40% in size;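 as to viability (% of control): plate controls were vehicle wells for no effect and wells without cells for full effect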). The method, boiled down:
as §1

The nature of test [7]: BET inhibitor-based combinations targeting novel dependencies in MECOM-rearranged (r) AML: UCSD-AML1 cell line (AID 2202235). Also: nearly all actives have a fitted effect of over 40% in size.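 As to viability (% of control): series mostly up to about 46 µM; plate controls were DMSO vehicle wells for no effect and blank wells for full effect.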 The method, boiled down: as §2

Inconclusive results are not listed. Values without a mark were called inactive. Active and inactive are the calls of the source. Calls follow the shape of the dose curve; as a rule, active = well fitted curve in the direction sought with a large enough effect; inconclusive = small, poorly fitted or top-dose-only effect, or another doubt; inactive = no such curve, though single readings can be large; an effect the other way counts as inactive or inconclusive.
Potency is read from the fitted curve at half-maximal effect.

With `C/C(=N\NC(=O)c1cccc(S(=O)(=O)N2CCOCC2)c1)c1cc(Cl)ccc1O`, the Potency in test [1] was 6.61 µM (active); in test [2] it was 1.86 µM (active); in test [3], 5.9 µM (active); in test [4], 2.95 µM (active); in test [5], 2.09 µM (active); in test [6], 4.17 µM (active).
Turning to `CCCS(=O)(=O)c1nc(NC2CC2)cc(-c2ccc3c(ccn3C3CC(C)(C)NC(C)(C)C3)c2)n1`, the Potency in test [1] was 2.21 µM (active); in test [2], 2.78 µM (active); in test [3], 2.48 µM (active); in test [4], 3.12 µM (active); in test [5] it was 3.12 µM (active).
Regarding `NC(=O)C1=C(O)[C@@]2(O)C(=O)C3=C(O)c4c(O)cccc4C[C@H]3C[C@H]2CC1=O`, the Potency in test [1] was 4.68 µM (active); in test [2], 3.72 µM (active); in test [3] it was 9.34 µM (active); in test [4], 8.33 µM (active); in test [5] it was 7.42 µM (active); in test [6], 10.5 µM (active).
Take `CC(C)OC(=O)[C@H](C)N[P@](=O)(OC[C@H]1O[C@@H](n2ccc(=O)[nH]c2=O)[C@](C)(F)[C@@H]1O)Oc1ccccc1`: the viability in test [1] is 107%. Moreover, the Potency entry in test [2], in test [3], in test [4], in test [5] and in test [6] was “inactive” each time.
For `COc1ccc2c(c1)CC[C@@H]1[C@@H]2CC[C@]2(C)[C@@H](NCCCCCCN3C(=O)C=CC3=O)CC[C@@H]12`, in test [1], the viability is 113%. Moreover, the Potency result in test [2], in test [3], in test [4], in test [5] and in test [6] was “inactive” in each case.
Take `CN1CCN(C(=O)[C@H]2[C@@H](C(=O)O)[C@H]3CC[C@@H]2O3)CC1`: in test [1], the viability was 113%. The viability (% of control) in test [2] was 112% [at 8.46 µM]; in test [7] it was 104% [at 8.46 µM]; in test [5] it was 93.9% [at 8.46 µM]; in test [6], 96.1% [at 8.46 µM]. Besides, in test [3], the viability, % of control is 111% [at 8.46 µM].
Regarding `COc1cc2ncn(-c3cc(OCc4ccccc4C(F)(F)F)c(C(N)=O)s3)c2cc1OC`, the Potency in test [1] was 1.86 µM (active); in test [2], 1.18 µM (active); in test [3], 2.09 µM (active); in test [7], 2.35 µM (active); in test [5], 1.48 µM (active); in test [6] it was 1.05 µM (active).
As for `NC1CCCN(c2c(/C=C3\SC(=O)NC3=O)cccc2-c2ccccc2)C1` (configuration not stated), the Potency in test [1] is 5.9 µM (active); in test [2], 0.235 µM (active); in test [3], 1.18 µM (active); in test [7], 0.59 µM (active); in test [5], 18.6 µM (active).
As for `CC(C)n1c(=O)cc(N[C@@H](C)c2ccccc2)[nH]c1=O`, the viability in test [1] is 110%. For the same molecule, the Potency entry in test [2], in test [7] and in test [5] was “inactive” throughout. For the same molecule, the Potency in test [3] was 14.8 µM (active).
On to `CC1c2cccc(O)c2C(O)=C2C(=O)C3(O)C(O)=C(C(N)=O)C(=O)C(N(C)C)C3C(O)C21` (configuration not stated), for which the Potency in test [1], in test [2] and in test [3] was 26.3 µM (active) each time. In addition, the Potency entry in test [7] is “inactive”.
`COc1ccc(S(=O)(=O)N(C(C)=O)c2ccccc2/C=C/c2cc[n+]([O-])cc2)cc1`: the Potency in test [1] is 2.63 µM (active); in test [2] it was 1.18 µM (active); in test [3] it was 1.18 µM (active); in test [7] it was 1.32 µM (active); in test [5], 1.18 µM (active); in test [6] it was 0.833 µM (active).
Regarding `CSc1ccc(C(=O)/C=C/c2cc(C)c(OC(C)(C)C(=O)O)c(C)c2)cc1`, the Potency was 34 µM (active) in test [1], 30.3 µM (active) in test [2] and 6.05 µM (active) in test [3]. In addition, the Potency entry in test [7] was “inactive”.
Turning to `CC(C)(C)c1[nH]cnc1/C=c1\[nH]c(=O)/c(=C/c2ccccc2)[nH]c1=O`, the Potency in test [1] was 0.0833 µM (active); in test [2], 0.0742 µM (active); in test [3] it was 0.0833 µM (active); in test [7] it was 0.059 µM (active); in test [5] it was 0.059 µM (active); in test [6], 0.0742 µM (active).
In the case of `Cn1cc(C2=C(c3cn(C)c4cc([N+](=O)[O-])ccc34)C(=O)NC2=O)c2ccccc21`, the Potency in test [1] was 2.35 µM (active); in test [2], 0.662 µM (active); in test [3], 0.833 µM (active); in test [7] it was 0.833 µM (active); in test [5], 0.662 µM (active); in test [6], 0.417 µM (active).
Regarding `COC1CCC(N2C(=O)CNc3ncc(-c4ccc(C(C)(C)O)nc4)nc32)CC1` (configuration not stated), the Potency was 7.42 µM (active) in test [1]; 5.25 µM (active) in test [2]; 3.72 µM (active) in test [3]; 0.525 µM (active) in test [7]; 5.9 µM (active) in test [5]; 1.66 µM (active) in test [6].
Regarding `Cc1ncsc1-c1ccc([C@H](C)NC(=O)[C@@H]2C[C@@H](O)CN2C(=O)[C@@H](NC(=O)COCCCOCCNC(=O)C[C@@H]2N=C(c3ccc(Cl)cc3)c3c(sc(C)c3C)-n3c(C)nnc32)C(C)(C)C)cc1`, the Potency in test [1] is 3.72 µM (active); in test [2], 0.0093 µM (active); in test [3] it was 0.0047 µM (active); in test [7] it was 0.0833 µM (active); in test [5] it was 0.209 µM (active); in test [6] it was 0.186 µM (active).
As to `Cc1ccc(Nc2ncc3c(n2)N(C)C(=O)N(c2cc(NC(=O)c4cccc(C(F)(F)F)c4)ccc2C)C3)cn1`, the Potency in test [1] is 0.934 µM (active); in test [2] it was 0.263 µM (active); in test [3], 0.0372 µM (active); in test [7] it was 0.0934 µM (active); in test [5] it was 0.0833 µM (active).
For the molecule `O=C(/C=C/c1cccnc1)NCCCCC1CCN(C(=O)c2ccccc2)CC1`, in test [1], the viability was 119%. Further, the Potency in test [2] was 0.0042 µM (active); in test [3], 0.0209 µM (active); in test [7] it was 0.0083 µM (active); in test [5], 0.0059 µM (active). Moreover, the Potency result in test [6] was “inactive”.
Turning to `N=C(N)c1ccc2nc(-c3cc(CC(=O)N[C@@H](CC(=O)O)C(=O)O)cc(-c4cc(S(N)(=O)=O)ccc4O)c3O)[nH]c2c1`, the viability in test [1] is 117%. In addition, the Potency entry in test [2], in test [3], in test [7], in test [5] and in test [6] was “inactive” in each case.
In the case of `C[C@]12CCC3=C4CCC(=O)C=C4CC[C@H]3[C@@H]1CC[C@@]2(O)CC#N`, the viability in test [1] is 108%. In addition, the Potency entry in test [2], in test [3], in test [7], in test [5] and in test [6] was “inactive” each time.
